Data taken from PubChem BioAssay (NCI).
About 83,000 compounds went through this panel and 20% of them were active in at least one assay; those are over-represented in the sample as a whole.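 Compound tested at a single concentration for 48 hours in 96-well plates; a percent growth value below 10 was scored as active.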 Activity calls are given as the source filed them.

How the values were obtained:
Assay in all cases: NCI-60 one-dose screen, 48 h (100 = growth as untreated, 0 = no growth, -100 = all killed)
BT-549 breast = conditions: 10 µM unless noted
MDA-MB-435 melanoma = conditions: 10 µM unless noted
SW-620 colon = conditions: 10 µM unless noted
MCF7 breast = conditions: 10 µM
HCT-116 colon = conditions: 10 µM unless noted
HCC-2998 colon = conditions: 10 µM unless noted
KM12 colon = conditions: 10 µM unless noted

Measured: growth

COc1ccc(/C=C/C(=O)c2ccc3cc(OC)c(OC)cc3c2)cc1OC
active: MDA-MB-435 melanoma 7.45%
inactive: BT-549 breast 33.9% | SW-620 colon 11.1% | MCF7 breast 25.9% | HCT-116 colon 16.9% | HCC-2998 colon 48.6% | KM12 colon 21.5%

COc1cccc(C(=O)Cn2cc(/C=C(\C#N)S(=O)(=O)c3ccccc3)c3ccccc32)c1
inactive: BT-549 breast 103% | MDA-MB-435 melanoma 113% | SW-620 colon 95.5% | MCF7 breast 94.5% | HCT-116 colon 83.9% | HCC-2998 colon 91% | KM12 colon 107%

Cc1ccc(S(=O)c2ccc([N+](=O)[O-])c3nonc23)cc1 (centres undefined)
inactive: BT-549 breast 95.4% | MDA-MB-435 melanoma 106% | SW-620 colon 29% | MCF7 breast 92.9% | HCT-116 colon 68.9% | HCC-2998 colon 116% | KM12 colon 109%

COC(=O)c1cc2c(n1Cc1ccccc1)-c1oncc1CCC2
active: MDA-MB-435 melanoma -13%
inactive: BT-549 breast 79.6% | SW-620 colon 34.7% | MCF7 breast 40.8% | HCT-116 colon 57.4% | HCC-2998 colon 76.2% | KM12 colon 63%

O=c1[nH]nnc2c1ncn2C1OC(CO)C(O)C1O (centres undefined)
inactive: BT-549 breast 97.7% | MDA-MB-435 melanoma 76.5% | SW-620 colon 63.3% | MCF7 breast 63.9% | HCT-116 colon 51.8% | HCC-2998 colon 34.4% | KM12 colon 60.7%

CCN1C(=O)N(c2ccccc2)C2NN=c3s/c(=C4\C(=O)N(C(C)C)c5ccccc54)c(=O)n3C21 (centres undefined)
active: MDA-MB-435 melanoma -21.2% | HCT-116 colon 4.19%
inactive: BT-549 breast 12.7% | SW-620 colon 35.2% | MCF7 breast 20.6% | HCC-2998 colon 33.4% | KM12 colon 14.5%

COc1cc2nc(-c3cnc(N(C)C)nc3)nc(NC3CCN(Cc4ccccc4)CC3)c2cc1OC
active: BT-549 breast -1.66% | MDA-MB-435 melanoma -83.6% | SW-620 colon -56.3% | MCF7 breast -65.5% | HCT-116 colon -80.6% | HCC-2998 colon -92.7% | KM12 colon -60.9%

Nc1nc2c(ncn2[C@@H]2O[C@H](CS)[C@@H](O)[C@H]2O)c(=O)[nH]1
inactive: BT-549 breast 100% | MDA-MB-435 melanoma 99.8% | SW-620 colon 96% | MCF7 breast 101% | HCT-116 colon 102% | HCC-2998 colon 104% | KM12 colon 101%

COc1cc(/C=C2\CCC/C(=C\c3cc(CN4CCOCC4)c(O)c(OC)c3)C2=O)cc(CN2CCOCC2)c1O
inactive: BT-549 breast 52.5% | MDA-MB-435 melanoma 27.4% | SW-620 colon 31.1% | MCF7 breast 21.1% | HCT-116 colon 23.3% | HCC-2998 colon 62.1%
active: KM12 colon 9.12%

CCCCCCC(O)(c1ccc(F)cc1)C(CN1CCOCC1)c1ccccc1 (centres undefined)
inactive: BT-549 breast 61.9% | MDA-MB-435 melanoma 35.8% | SW-620 colon 26.3% | MCF7 breast 20.4% | HCT-116 colon 18.5% | HCC-2998 colon 23.3% | KM12 colon 29%

COc1cc(CNC(=O)Cc2ccccc2)ccc1OCc1cn(-c2ccc(F)cc2)nn1
inactive: BT-549 breast 99.8% | MDA-MB-435 melanoma 98.4% | SW-620 colon 109% | MCF7 breast 91.8% | HCT-116 colon 102% | HCC-2998 colon 106% | KM12 colon 108%

COC(=O)C1(C)CCC[C@]2(C)[C@H]3C[C@H]4C(C(C)C)=C[C@]3(CC[C@@H]12)[C@H]1[C@@H]4[C@@H](OCC#CCN2CCOCC2)CC[C@@H]1OCC#CCN1CCOCC1 (some centres undefined)
inactive: BT-549 breast 97.7% | MDA-MB-435 melanoma 92.5% | SW-620 colon 94.7% | MCF7 breast 77.3% | HCT-116 colon 81% | HCC-2998 colon 97.4% | KM12 colon 93.2%

COc1ccccc1C(=O)/C=C/c1ccccc1
inactive: BT-549 breast 77.5% | MDA-MB-435 melanoma 78.4% | SW-620 colon 67.4% | MCF7 breast 28.6% | HCT-116 colon 37% | HCC-2998 colon 103% | KM12 colon 55.2%

COc1c(B(O)O)cccc1-c1nc2ccc3n[nH]c(F)c3c2c2c1CCCC2
active: BT-549 breast 5.08%
inactive: MDA-MB-435 melanoma 88.3% | SW-620 colon 59.7% | MCF7 breast 61.5% | HCT-116 colon 43.9% | HCC-2998 colon 116% | KM12 colon 40.7%

CN1C(=O)N(C)C2Nn3c(s/c(=C\c4ccc(Cl)cc4Cl)c3=O)=NC21 (centres undefined)
active: MDA-MB-435 melanoma 8.74%
inactive: BT-549 breast 93.9% | SW-620 colon 63.1% | MCF7 breast 45.4% | HCT-116 colon 43.9% | HCC-2998 colon 86.5% | KM12 colon 28.7%

COc1ccc(CCN2CCC(CN(C)Cc3cnn(-c4ccccc4)c3)CC2)cc1
inactive: BT-549 breast 32.5% | MDA-MB-435 melanoma 38.1% | SW-620 colon 26% | MCF7 breast 12.4% | HCT-116 colon 21.5% | HCC-2998 colon 21.5% | KM12 colon 22.5%

O=C(Nc1ccccc1O)c1ccc(-c2ccc(Cl)cc2Cl)o1
inactive: BT-549 breast 91.7% | MDA-MB-435 melanoma 96.9% | SW-620 colon 101% | MCF7 breast 87.5% | HCT-116 colon 68.7% | HCC-2998 colon 96.5% | KM12 colon 78.8%

O=C(CSc1ncccc1C(=O)O)Nc1ccc(Oc2ccccc2)cc1
inactive: BT-549 breast 97.8% | MDA-MB-435 melanoma 105% | SW-620 colon 91.9% | MCF7 breast 91.5% | HCT-116 colon 96.9% | HCC-2998 colon 102% | KM12 colon 110%

O=C(Nc1ccccc1O)c1ccc(Oc2cccc(C(=O)Nc3ccccc3O)c2)cc1
inactive: MDA-MB-435 melanoma 28.3% | SW-620 colon 18.4% | MCF7 breast 11.3% | HCC-2998 colon 21% | KM12 colon 15.8%
active: BT-549 breast 3.78% | HCT-116 colon 9.66%

COc1cccc2c(=O)c3c(sc12)c(NCCCNCCO)nc1ccccc13
inactive: BT-549 breast 84.8% | MDA-MB-435 melanoma 15% | HCT-116 colon 31.5% | HCC-2998 colon 37.9% | KM12 colon 31.3%
active: SW-620 colon -73.9% | MCF7 breast -13.6%

Cc1cccc2c(=O)c3c(sc12)c(NCCN)nc1ccccc13
inactive: BT-549 breast 72.1%
active: MDA-MB-435 melanoma -93.9% | SW-620 colon -77.6% | MCF7 breast -82.1% | HCT-116 colon -93.9% | HCC-2998 colon -77.8% | KM12 colon -90.5%

CCOc1ccc(Nc2ccnc3cc(Cl)ccc23)cc1
active: MDA-MB-435 melanoma -7.51% | MCF7 breast 4.41% | HCT-116 colon 9.4% | KM12 colon 6.96%
inactive: BT-549 breast 14.4% | SW-620 colon 14.5% | HCC-2998 colon 12.2%

CCOC(=O)c1cnc2c(C)cccc2c1Nc1ccc(C(C)=O)cc1
active: MDA-MB-435 melanoma -63.8% | SW-620 colon -62.2% | MCF7 breast -39.7% | HCT-116 colon 1.75% | HCC-2998 colon -91% | KM12 colon -34.7%
inactive: BT-549 breast 61.5%

O=C(NCc1ccccc1)C1CN(c2ccc(Cl)cc2)N(c2ccc(Cl)cc2)C1=O (centres undefined)
inactive: BT-549 breast 83.4% | SW-620 colon 60.8% | MCF7 breast 49.8% | HCT-116 colon 83.8% | HCC-2998 colon 99.4% | KM12 colon 59.8%
active: MDA-MB-435 melanoma 3.28%

O=C1Nc2ccccc2/C1=C/c1ccc[nH]1
inactive: BT-549 breast 57.8% | MDA-MB-435 melanoma 101% | SW-620 colon 89.3% | MCF7 breast 12.8% | HCT-116 colon 96% | HCC-2998 colon 54.7% | KM12 colon 10.4%

COc1ccc2c(c1)C=C1CSCC3=Cc4cc(OC)ccc4OC13O2
inactive: BT-549 breast 30.8% | SW-620 colon 33.2% | MCF7 breast 19.7% | KM12 colon 16.6%
active: MDA-MB-435 melanoma -40% | HCT-116 colon 9.24% | HCC-2998 colon 9.67%

O=C(NC1CCCCC1)C(c1cccs1)N(CCc1ccccc1)C(=O)c1ccco1 (centres undefined)
inactive: BT-549 breast 103% | MDA-MB-435 melanoma 104% | SW-620 colon 96.1% | MCF7 breast 88.3% | HCT-116 colon 82.9% | HCC-2998 colon 105% | KM12 colon 98%

CCOc1cc2c(cc1OCC)C(c1cc(C)c(O)c(C)c1)NCC2 (centres undefined)
inactive: BT-549 breast 107% | MDA-MB-435 melanoma 97.5% | SW-620 colon 100% | MCF7 breast 89.1% | HCT-116 colon 94.2% | HCC-2998 colon 103% | KM12 colon 103%

COC(=O)C1(C)COP(=O)(Nc2ccc(OC)cc2)OC1 (centres undefined)
inactive: BT-549 breast 98.4% | MDA-MB-435 melanoma 105% | SW-620 colon 108% | MCF7 breast 99.5% | HCT-116 colon 95.3% | HCC-2998 colon 94.1% | KM12 colon 103%

N#CC(C#N)=Cc1c(-c2ccccc2)[nH]c2ccccc12
active: MDA-MB-435 melanoma 7.52%
inactive: BT-549 breast 56% | SW-620 colon 21.1% | MCF7 breast 15.7% | HCT-116 colon 30.4% | KM12 colon 27.4%

COc1ccc(OC)c(NC(=O)/C(C#N)=C/c2ccco2)c1
inactive: BT-549 breast 84.5% | MDA-MB-435 melanoma 98.8% | SW-620 colon 106% | MCF7 breast 47.9% | HCT-116 colon 95.1% | KM12 colon 95.5%

Clc1ccc(Nc2nnc(-c3ccc4c(c3)OCO4)o2)cc1
inactive: BT-549 breast 116% | MDA-MB-435 melanoma 99.9% | SW-620 colon 102% | MCF7 breast 93.4% | HCT-116 colon 96.7% | KM12 colon 99.5%

CCCCNc1nc(NC(C)(C)C)nc(NC(C)(C)C)n1
inactive: BT-549 breast 79.9% | MDA-MB-435 melanoma 72% | SW-620 colon 52.3% | MCF7 breast 56% | HCT-116 colon 30.8% | KM12 colon 63.8%

CCN(CC)CCNC(=O)C(Cl)=C1C(Cl)=C(Cl)C(Cl)=C1Cl
inactive: BT-549 breast 33.3% | MDA-MB-435 melanoma 33.9% | SW-620 colon 34.7% | MCF7 breast 28.7% | HCT-116 colon 13.9% | KM12 colon 23.6%

COc1cc(C#N)cc2[nH]c(=O)oc12
inactive: BT-549 breast 97% | MDA-MB-435 melanoma 97.9% | SW-620 colon 101% | MCF7 breast 101% | HCT-116 colon 102% | KM12 colon 101%
